According to PubChem BioAssay (NCATS):
Records with an inconclusive call do not appear. Calls of active or inactive are those of the source. Calls come from the whole dose curve; as a rule, active = well fitted inhibition curve with a large enough effect in the repeat runs; inconclusive = weak or mixed curves; inactive = flat fitted curve, though single readings scatter.

Target: Cytochrome P450 2D6 (Homo sapiens) (UniProt P10635)
Assay: Cytochrome P450 family 2 subfamily D member 6 (CYP2D6) small molecule antagonists: luciferase biochemical (cell-free) qHTS assay (AID 1645840); note: nearly all actives have a fitted effect of over 55% in size
Conditions: P450-Glo CYP2D6 enzyme, luciferin luminescence, 1 h; series mostly up to 57.4 µM; activity change, negative = inhibition: at the top concentration
Description: National Center for Advancing Translational Sciences [NCATS] Assay Overview: Cytochrome P450 (CYP) enzymes are membrane-bound hemeproteins that play a key role in metabolism of drugs and xenobiotics. Assaying the effect of chemicals on CYP isozymes is useful to minimize the adverse drug reactions and toxicities in drug development process. Chemical compounds were tested for their effect on CYP enzyme activities by using P450-Glo (TM) screening systems (Promega Corporation, Madison, WI). These systems provide a luminescent method containing proluciferin substrates and are converted to luciferin products by CYP isozymes. The luciferin products formed are detected with a luciferin detection reagent, and the amount of light produced is proportional to CYP activity. P450-Glo (TM) CYP2D6 screening system (Catalog. No. V9890) was used to detect the compounds that interfere in CYP2D6 activity.
Assay Protocol Summary: Two ul of enzyme-substrate mix was dispensed into medium binding white/solid 1536-well plates (Greiner Bio-One North America Inc., Monroe, NC) using a Flying Reagent Dispenser (FRD, Aurora Discovery, San Diego, CA). […] The assay plates were incubated at room temperature for 10 min. Then 2 ul of NADPH regeneration solution was added to each well of the assay plates using an FRD and incubated at room temperature for 1 h. The reaction was stopped by adding 4 ul of detection reagent using an FRD and after 20 min incubation at room temperature, the luminescence signal was measured using a ViewLux plate reader (Perkin Elmer, Shelton, CT). Data were expressed as relative luminescence units.
% is set by controls: 0 for no effect and ±100 for the full control effect; potency is the fitted concentration of half-maximal effect.

Chain of Cytochrome P450 2D6 (Homo sapiens) (P10635 whole entry, looked up): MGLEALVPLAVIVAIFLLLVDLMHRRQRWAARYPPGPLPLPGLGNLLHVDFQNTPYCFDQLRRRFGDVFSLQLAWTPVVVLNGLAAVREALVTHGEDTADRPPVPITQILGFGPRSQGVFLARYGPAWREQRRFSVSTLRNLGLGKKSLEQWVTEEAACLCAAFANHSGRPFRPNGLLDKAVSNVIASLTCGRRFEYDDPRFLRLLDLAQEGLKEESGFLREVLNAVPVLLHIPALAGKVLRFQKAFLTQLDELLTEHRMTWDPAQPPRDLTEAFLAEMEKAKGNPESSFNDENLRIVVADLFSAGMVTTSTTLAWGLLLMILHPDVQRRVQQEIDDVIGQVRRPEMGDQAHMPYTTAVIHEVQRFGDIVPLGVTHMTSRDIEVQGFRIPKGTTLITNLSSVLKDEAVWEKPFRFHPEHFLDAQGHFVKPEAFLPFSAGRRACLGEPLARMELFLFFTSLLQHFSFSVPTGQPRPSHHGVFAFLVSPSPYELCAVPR

Row | SMILES | activity change, negative = inhibition | Potency
1 | Cc1ncsc1CCCl | 3.97% (inactive) | –
2 | CC(C)N(CCC(C(N)=O)(c1ccccc1)c1ccccn1)C(C)C (stereo not given) | -13.7% (inactive) | –
3 | COc1cccc(C(=O)CCN[C@@H](C)[C@H](O)c2ccccc2)c1 | – | 1.55 µM (active)
4 | Clc1ccc(C(c2ccc(Cl)cc2)C(Cl)(Cl)Cl)cc1 | -21.7% (inactive) | –
5 | COc1cc(CC(C)N)cc(OC)c1OC (stereo not given) | – | 30.6 µM (active)
6 | C[C@]12CCC(=O)C=C1CC[C@@H]1[C@@H]2CC[C@@]2(C)[C@H]1CC[C@]2(C)O | -18.4% (inactive) | –
7 | COc1cc(OC)c(OC)cc1C=O | -4.07% [at 115 µM] (inactive) | –
8 | COc1cccc2c1C(=O)c1c(O)c3c(c(O)c1C2=O)C[C@@](O)(C(=O)CO)CC3OC1CC(N2CCOC(OC)C2)C(O)C(C)O1 (stereo not given in full) | -27% (inactive) | –
9 | O=C1c2ccccc2C(=O)c2ccccc21 | 5.14% [at 23.9 µM] (inactive) | –
10 | COP(=S)(OC)Oc1ccc(SC)c(C)c1 | -22.1% (inactive) | –
11 | C=C(C)[C@H]1CN[C@H](C(=O)O)[C@H]1CC(=O)O | 9.29% (inactive) | –
12 | CCN(CCO)CCn1c(Cc2ccccc2)nc2c1c(=O)n(C)c(=O)n2C | 1.43% (inactive) | –
13 | COP(=S)(OC)Oc1ccc(S(=O)(=O)N(C)C)cc1 | -12.1% (inactive) | –
14 | CC(C)NC(C)C | -4.88% (inactive) | –
15 | CNCC(=O)c1ccc(O)c(O)c1 | -2.94% (inactive) | –
16 | CC(=O)C1CCOC1=O (stereo not given) | 12% (inactive) | –
17 | COC1CC(=C(c2cccs2)c2cccs2)C[N+](C)(C)C1 (stereo not given) | – | 0.138 µM (active)
18 | Nc1nc(N)nc(NC2CC2)n1 | 2.44% (inactive) | –
19 | O=C(O)CCCc1ccc(N(CCCl)CCCl)cc1 | 15.2% (inactive) | –
20 | C=CCC1([C@H](C)CCC)C(=O)NC(=O)NC1=O | 14.1% [at 115 µM] (inactive) | –

Row | SMILES | activity change, negative = inhibition | Potency
21 | O=C(CCCN1CCC2(CC1)C(=O)NCN2c1ccccc1)c1ccc(F)cc1 | – | 0.309 µM (active)
22 | C#CC(O)(C=CCl)CC (stereo not given) | -0.339% (inactive) | –
23 | c1ccc(CN2CCNCC2)cc1 | – | 30.6 µM (active)
24 | CC(NC(C)(C)C)C(=O)c1cccc(Cl)c1 (stereo not given) | – | 11 µM (active)
25 | Clc1ccccc1N1CCNCC1 | – | 13.8 µM (active)
26 | O=C1c2ccccc2C(=O)C1C(=O)C(c1ccccc1)c1ccccc1 | – | 19.2 µM (active)
27 | CCC(C)C(C)(COC(N)=O)COC(N)=O (stereo not given) | 4.78% (inactive) | –
28 | C[C@H]1[C@@H]2Cc3ccc(O)cc3[C@@]1(C)CCN2C | – | 107 µM (active)
29 | COc1cccc([C@@]2(O)CCCC[C@@H]2CN(C)C)c1 | -11.8% (inactive) | –
30 | CN1CCC(O)(c2ccc(F)cc2)C(C(=O)c2ccc(F)cc2)C1 (stereo not given) | – | 24.5 µM (active)
31 | CCC1(c2ccccc2)C(=O)N(COC)C(=O)N(COC)C1=O | 3.83% (inactive) | –
32 | CC1(C)C(C=C(Cl)Cl)C1C(=O)OC(C#N)c1cccc(Oc2ccccc2)c1 (stereo not given) | -21.7% (inactive) | –
33 | CC(C)(C)NCC(O)c1cc(Cl)c(N)c(C(F)(F)F)c1 (stereo not given) | – | 15.5 µM (active)
34 | CCN(CC)CCc1c[nH]c2ccccc12 | – | 5.91 µM (active)
35 | O=c1c(C2CC(c3ccc(-c4ccc(Br)cc4)cc3)Cc3ccccc32)c(O)sc2ccccc12 (stereo not given) | -0.0114% (inactive) | –
36 | CC(C)=CC1C(C(=O)OCN2C(=O)C3=C(CCCC3)C2=O)C1(C)C (stereo not given) | – | 6.92 µM (active)
37 | CC(C)(N)Cc1ccccc1Cl | – | 13.8 µM (active)
38 | O=C(N/N=C/c1ccc([N+](=O)[O-])o1)c1cc([N+](=O)[O-])cc([N+](=O)[O-])c1O | – | 0.617 µM (active)
39 | NC1=NC(=O)C(c2ccccc2)O1 (stereo not given) | 4.2% (inactive) | –
40 | COP(=S)(OC)Oc1cc(Cl)c(Cl)cc1Cl | -12.8% (inactive) | –
